Source: PubChem BioAssay (NCI)
About 83,000 compounds went through this panel and 20% of them were active in at least one assay; those are over-represented in the sample as a whole.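 In brief: 96-well plates, 48 h treatment, single concentration, percent growth endpoint.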 A number with no mark means an inactive call. Active and inactive are the calls of the source. Rule for the calls: active = growth percent below 10; inactive = the rest.

What was measured:
Assay in all cases: NCI-60 one-dose screen, 48 h (100 = growth as untreated, 0 = no growth, -100 = all killed)
Conditions in all cases: 10 µM unless noted
NCI-H23 lung = system: NCI-H23 lung
NCI-H322M lung = system: NCI-H322M lung
HOP-62 NSCLC = system: HOP-62 NSCLC
NCI-H460 lung = system: NCI-H460 lung
HOP-92 NSCLC = system: HOP-92 NSCLC
NCI-H522 lung = system: NCI-H522 lung
A549/ATCC NSCLC = system: A549/ATCC NSCLC
786-0 renal = system: 786-0 renal
COLO 205 colon = system: COLO 205 colon
DU-145 prostate = system: DU-145 prostate
MALME-3M melanoma = system: MALME-3M melanoma
MDA-MB-231 breast = system: MDA-MB-231 breast
SF-268 CNS = system: SF-268 CNS
SF-295 CNS = system: SF-295 CNS
SF-539 CNS = system: SF-539 CNS
UACC-257 melanoma = system: UACC-257 melanoma
M14 melanoma = system: M14 melanoma
HCT-15 colon = system: HCT-15 colon
K-562 leukemia = system: K-562 leukemia
RXF 393 renal = system: RXF 393 renal

| SMILES | growth (NCI-H23 lung) | growth (NCI-H322M lung) | growth (HOP-62 NSCLC) | growth (NCI-H460 lung) | growth (HOP-92 NSCLC) | growth (NCI-H522 lung) | growth (A549/ATCC NSCLC) | growth (786-0 renal) | growth (COLO 205 colon) [%] | growth (DU-145 prostate) | growth (MALME-3M melanoma) | growth (MDA-MB-231 breast) | growth (SF-268 CNS) | growth (SF-295 CNS) | growth (SF-539 CNS) | growth (UACC-257 melanoma) | growth (M14 melanoma) | growth (HCT-15 colon) | growth (K-562 leukemia) | growth (RXF 393 renal) |
| --- | --- | --- | --- | --- | --- | --- | --- | --- | --- | --- | --- | --- | --- | --- | --- | --- | --- | --- | --- | --- |
| O=C(O)c1cn(C2CC2)c2cc(N3CCN(C(=O)C[n+]4ccccc4)CC3)c(F)cc2c1=O | 104% | 105% | 103% | 106% | 98.5% | 93.4% | 99.1% | 98.5% | 121 | 102% | 99.5% | 105% | 95.3% | 101% | 95.1% | 101% | 106% | 102% | – | – |
| CC(=O)c1ccc(Nc2nc(NCCO)nc(Nc3ccc(Cl)cc3)n2)cc1 | 99.1% | 97.1% | 100% | 93.6% | 86.4% | 81.2% | 85.6% | 104% | – | 94.8% | 93.5% | 82.5% | 91.9% | 97.8% | 87.2% | 88.4% | 114% | 73.9% | 78% | 67.2% |
| NCCNc1nc2ccccc2c2c(=O)c3cc(F)cc(Cl)c3sc12 | 75.4% | -27.1% (active) | -51.7% (active) | -90% (active) | 40.8% | -44.8% (active) | -72.9% (active) | -90.4% (active) | – | -92.6% (active) | 89.6% | -79.2% (active) | -42.4% (active) | 98.2% | 58.6% | 103% | -76.6% (active) | -83.4% (active) | -62.7% (active) | 67% |
| CNCCNc1nc2ccccc2c2c(=O)c3cccc(OC)c3sc12 | 47.1% | 33.8% | 34.1% | -68.2% (active) | 5.16% (active) | 27.5% | 17.9% | 26.5% | – | 12.6% | 59.6% | 13.8% | 37.8% | 52.6% | 34.9% | 64% | -71.3% (active) | -39.9% (active) | -39% (active) | 41.5% |
| COc1cccc(/C(C#N)=C/c2nc3c(N4CCOCC4)nc(Cl)nc3n2C)c1 | 25.6% | 63.4% | 35.2% | 17.4% | -66.3% (active) | -64.7% (active) | 29.2% | -69.4% (active) | – | -77.6% (active) | -45.2% (active) | -68.9% (active) | -24.4% (active) | 85.7% | -20.2% (active) | -57.6% (active) | -54.3% (active) | -46.4% (active) | 0.802% (active) | -84.9% (active) |
| COC(=O)c1c2c(c(C)[n+]([O-])c1C)C(=O)C(NCc1ccc(Br)cc1)=CC2=O | 11% | 28.7% | 31.4% | 3.51% (active) | 78.1% | 42.8% | 18.2% | 48.8% | – | 53.3% | -70.1% (active) | 4.21% (active) | 16.2% | 19.3% | 8.36% (active) | -52.3% (active) | 4.19% (active) | 7.94% (active) | 32% | 41.4% |
| Cn1c(/C=C(\C#N)c2ccccc2)nc2c(N3CCOCC3)nc(Cl)nc21 | 17.5% | 65.9% | 38% | 18.1% | -75.6% (active) | -57.5% (active) | 30.4% | -71.4% (active) | – | -72.4% (active) | -51.2% (active) | -80.3% (active) | -66.2% (active) | 85.1% | -88% (active) | -61.5% (active) | -62.5% (active) | -66.8% (active) | -13.8% (active) | -86.3% (active) |
| O=C1C(=O)c2c(ccc3ccccc23)-c2ccccc21 | -48.4% (active) | 50.5% | 9.44% (active) | 3.58% (active) | -20.6% (active) | -77.4% (active) | 24.1% | -6.68% (active) | 52 | – | -83.8% (active) | -7.61% (active) | 1.97% (active) | 109% | -53.5% (active) | -37.4% (active) | -44.6% (active) | -27.6% (active) | 8.29% (active) | 22% |
| O=c1c2cccc(F)c2sc2c(N3CCNCC3)nc3ccccc3c12 | 51% | 37.9% | 37.2% | -77.2% (active) | 35.3% | 48.6% | 21.8% | 37% | – | 22.3% | 53.5% | 34.6% | 41.4% | 74.6% | 48.9% | 8.99% (active) | -27.4% (active) | 5.87% (active) | -42.1% (active) | 42.4% |
| O=C(NCc1ccccc1)C1CN(c2ccc(Cl)cc2)N(c2ccc(Cl)cc2)C1=O (centres undefined) | 94% | 95.8% | 74.6% | 85.6% | 86.5% | 65.6% | 69.6% | 99.3% | – | 97.5% | 73.8% | 91.3% | 82.4% | 76.3% | 93.4% | 79.4% | 74.9% | 59.5% | 35.1% | 81.1% |
| COc1cc2c(cc1OC)C(=O)C(CC1CCN(C(=O)Nc3ccc(C)cc3)CC1)C2 (centres undefined) | 100% | 95.7% | 99.1% | 97.3% | 62.5% | 87.8% | 108% | 101% | 110 | 104% | 91.1% | 76.7% | 96.8% | 96.5% | 92.8% | 119% | 97.5% | 94.5% | – | – |
| COc1cc(/C(C#N)=C/c2nc3c(N4CCOCC4)nc(Cl)nc3n2C)cc(OC)c1OC | 18.2% | 28.8% | 25.1% | -3.75% (active) | -4.18% (active) | 15.7% | 19.5% | 6.45% (active) | – | 4.54% (active) | 34.8% | 9.11% (active) | 17.2% | -15% (active) | -23.7% (active) | 66.2% | 10.8% | 8.94% (active) | 4.64% (active) | 25.7% |
| CCCN1CCN(c2ccc3nc(-c4ccc5nc(-c6cc(OC)ccc6OC)[nH]c5c4)[nH]c3c2)CC1 | 103% | 115% | 117% | 100% | 110% | 113% | 115% | 101% | – | 114% | 139% | 107% | 106% | 104% | 96.2% | 110% | 111% | 62.1% | -45.3% (active) | 93.3% |
| CNCCNc1nc2ccccc2c2c(=O)c3cc(OC)ccc3sc12 | 69.6% | 38.8% | 41.2% | -72.2% (active) | 23.9% | 9.6% (active) | 24.6% | 10.7% | – | -25.6% (active) | 67.1% | 1.79% (active) | 38.7% | 87.3% | 60% | 73.1% | -62.5% (active) | -31.8% (active) | -34% (active) | 42.4% |
| COc1cc(C2C(C#N)=C(N)OC3=C2C(=O)c2ccccc2C3=O)cc(OC)c1OC (centres undefined) | 31.4% | 48.1% | 7.45% (active) | 9.57% (active) | 80.6% | -18.6% (active) | 41% | 35.6% | 89 | 25.1% | 47.8% | 36.4% | 39.5% | 23.2% | -19.6% (active) | 50.5% | 12.3% | 20.1% | – | – |
| COc1ccc(N2C(=O)CC(c3cc(OC)c(OC)c(OC)c3)C3C2=NC(=O)N3C)cc1 (centres undefined) | 110% | 105% | 108% | 108% | 105% | 97.5% | 104% | 103% | 101 | 106% | 105% | 109% | 100% | 101% | 97.9% | 98.2% | 105% | 102% | – | – |
| COc1cc2nc(NC3CCC3)nc(NC3CCN(C(C)C)CC3)c2cc1OC | 92.2% | 89.2% | 81.5% | 58.3% | 26% | 30.7% | 4.73% (active) | 68% | – | 57.1% | -4.44% (active) | -2.38% (active) | 77.9% | 96.6% | 5.1% (active) | -59.9% (active) | -65.8% (active) | 67.7% | 0.162% (active) | -16.9% (active) |
